From PubChem BioAssay
This is a sample that favours compounds with a hit; in the whole collection about 9.9% have one here.
MCF10A rerep = inducers of DNA re-replication in MCF 10A breast cells. 2.9% of 350,000 active. Potency, µM (titrated, usually from 46.1 µM), without a hit: at the top dose activity, positive = re-replication, most hits filed as activators. MCF 10A DNA re-replication, Hoechst nuclear intensity, 48 h; further: potency means the concentration at half of the fitted maximal effect; % of control where 0% means no effect; nearly all actives have a fitted effect of over 50% in size
KB-3-1 cytotox = kills parental KB-3-1 adenocarcinoma cells; KB-3-1 viability, CellTiter-Glo ATP luminescence, 72 h; Potency, µM (top dose mostly 46.1 µM), most hits filed as cytotoxic; 1.4% of 400,000 active; further: potency means the concentration at half of the fitted maximal effect; on the % scale 0 is the no-effect control and ±100 the full control effect; nearly all actives have a fitted effect of over 60% in size
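Here the drug-naive KB-3-1 line serves as comparator for MDR sub-line selectivity; cells received compound titrations, 72 h at 37 °C, then CellTiter-Glo readout.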
IL1B secr inh = blocks inflammasome-driven IL-1 beta release. THP-1 LPS/ATP IL-1B secretion, AlphaLISA, 16 h; active compounds read low. activity change, % at 57.5 µM. 4.7% of 360,000 active. AID 743279; in the data active means activity change below about -50%; inconclusive means mostly about -30% to -49%; further: on the % scale 0 is the no-effect control and ±100 the full control effect
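Secreted IL-1B measured by AlphaLISA bead assay after 16 h compound exposure of THP-1 cells; compounds (final up to 57.5 uM) added 1 h before LPS (250 ng/mL) and ATP (1.25 mM) stimulation; lower signal means less secretion.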
KB-V1 MDR tox = KB-V1 MDR subline cytotoxicity | AID 1347076 | KB-V1 MDR cells viability, CellTiter-Glo, 72 h | 3.4% of 400,000 active | Potency, µM (doses to about 46.1 µM), actives largely listed as cytotoxic; further: potency means the concentration at half of the fitted maximal effect; on the % scale 0 is the no-effect control and ±100 the full control effect; nearly all actives have a fitted effect of over 60% in size
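Cells of the MDR subline KB-V1 are plated, dosed with compound at multiple concentrations, and incubated 72 h at 37 degrees C; CellTiter-Glo is then added and luminescence read after 10 min.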
SW480 rereplic = induces DNA re-replication in SW480 colon adenocarcinoma cells; Potency, µM (titrated, usually from 46.1 µM), for inactives: top-dose re-replication activation, actives largely listed as activators; AID 624297; SW480 DNA re-replication, Hoechst DNA content imaging, 48 h; 1.8% of 340,000 active; further: potency means the concentration at half of the fitted maximal effect; % of control where 0% means no effect; nearly all actives have a fitted effect of over 55% in size
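Quantitative HTS format with DMSO vehicle controls; 48 hr drug incubation at 37 C, then 40 min Hoechst staining and scanning imager measurement at 405 nm excitation.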
The depositor's hits bear a star; i = inactive; ? = inconclusive; . = no result given; [ ] = dose if it differs, or a comment. Unless noted, the call rests on the fitted dose curve; in most records, active means well fitted curve in the direction sought with a large enough effect; inconclusive means small, poorly fitted or top-dose-only effect, or another doubt; inactive means no such curve, though single readings can be large; an effect the other way counts as inactive or inconclusive.

SMILES	MCF10A rerep	KB-3-1 cytotox	IL1B secr inh	KB-V1 MDR tox	SW480 rereplic
COc1ccc(-c2ccc(N(C)C)cc2)cc1[C@H]1[C@@H]2C=CCC[C@@]2(C)C(=O)N1Cc1ccccc1	17.3%	18.4µM*	-24.3	?	?
O=S(=O)(c1ccccc1)N1CCN(Cc2ccc(Cl)cc2)CC1	15.0%	i	-23.7	i	?
COc1ccc(N=Cc2nc(-c3ccco3)oc2O)cc1	8.8%	i	-22.2	i	-3.7%
O=C(c1ccc(S(=O)(=O)N2CCCCC2)cc1)N1CCCC(C(F)(F)F)C1 (centres undefined)	12.3%	i	7.9	?	-15.8%
COc1ccc(-c2[nH]c(-c3ccc4c(c3)OCO4)nc2-c2ccccc2)cc1	?	?	-64.0*	?	?
Cc1cccc(N=C2NC(=O)/C(=C\c3cccs3)S2)c1	?	i	-5.6	i	?
CCCN(CC(=O)Nc1ccccc1OC)C(=O)Cc1ccccc1F	-1.3%	i	0.0	i	-8.7%
CCCC(=O)OCc1cnc(C)c2oc(=O)c(C(=O)Nc3ccccc3)cc12	.	i	.	i	.
COCCNc1nc(NCc2cccs2)nc2ccsc12	.	i	-90.0*	i	.
COC(=O)CCCn1cc(CN2CC(N3CCCC3)CS2(=O)=O)nn1 (centres undefined)	.	i	-3.7	i	.
CCOc1ccc(CCNC(=O)c2ccc3c(c2)N(Cc2ccc(F)cc2)CCS3)cc1	.	i	.	?	.
CCOC(=O)c1cc(C#N)c(N2CCN(C(=O)c3ccccc3)CC2)nc1C(F)(F)F	-7.0%	i	4.4	20.6µM*	14.6µM*
CC(C)CC(NS(=O)(=O)c1ccc2c(c1)oc(=O)n2C)C(=O)NCCc1ccc(Cl)cc1 (centres undefined)	.	i	.	i	.
CCn1cc(C(=O)O)c(=O)c2cc(F)c(N/N=C/c3ccccc3[N+](=O)[O-])cc21	-2.6%	i	8.9	13µM*	3.9%
COc1ccc(NC(=O)CN2CCC(NC(=O)c3ccc(OC)cc3)CC2)cc1	-6.3%	i	-22.2	i	-46.3%
O=C1NC(c2ccc(O)cc2)Nc2ccccc21 (centres undefined)	11.6µM*	?	20.7	?	?
CCOC(=O)c1cnc(SCc2cccc3ccccc23)nc1N	14.8%	?	13.8	18.4µM*	-4.1%
CC(=O)Nc1ccc(CN(C)c2c(C)nc3ccc(C(=O)N4CCN(C(C)=O)CC4)cn23)cc1	.	i	9.5	i	.
O=C(O)CCc1ccc(-c2ccc(Cl)cc2)o1	20.6µM*	i	-3.1	i	?
Cc1nc(-c2cccc(NC(=O)c3ccc(-n4cccn4)cc3)c2)cs1	19.5%	i	-51.5*	?	5.3%
O=C(CSc1nncs1)Nc1ccc(N2CCCCC2)cc1	-1.1%	?	3.9	16.4µM*	-5.3%
CCC(c1nc2ccccc2[nH]1)n1c(-c2ccc3ccccc3c2)nc2ccccc21 (centres undefined)	.	i	?	?	.
N#CC(C#N)=NNc1ccc(S(=O)(=O)N2CCCCC2)cc1	25.9µM*	i	9.4	i	-2.4%
Cc1nc2c(OCc3ccc(C(F)(F)F)cc3)cccn2c1N(C)Cc1cccs1	.	i	-83.9*	?	.
O=C(c1ccc(S(=O)(=O)Cc2ccccc2Cl)c([N+](=O)[O-])c1)N1CCN(c2ccccn2)CC1	?	i	-103.0*	i	?
SMILES	MCF10A rerep	KB-3-1 cytotox	IL1B secr inh	KB-V1 MDR tox	SW480 rereplic
O=C(CSC1=NC2(CCCCCC2)N=C1c1ccccc1)Nc1ccc2c(c1)OCCO2	0.5%	i	-75.3*	i	14.3%
O=C(c1ccc2c(c1)N(Cc1cccc(F)c1)C(=O)c1ccccc1S2)N1CCC2(CC1)OCCO2	.	i	.	i	.
NNc1nc2ccc(Cl)cc2s1	20.6µM*	?	-20.0	?	?
CCn1c(=O)n(-c2cccc(Cl)c2)c(=O)c2sc3ccccc3c21	.	i	.	i	.
O=C(Cc1cccs1)Nc1nnc(-c2ccccc2)s1	0.651µM*	i	2.1	i	-18.6%
Cc1cccc2cc(CN(Cc3ccco3)S(=O)(=O)c3ccc4c(c3)OCCO4)c(=O)[nH]c12	-13.8%	i	-56.4*	i	4.0%
CC1=C(CC(=O)c2ccc(Cl)cc2)C(=O)c2ccccc2C1=O	4.11µM*	?	10.1	16.4µM*	4.11µM*
CC[C@@H](C)[C@@H](C(=O)Nc1ccc(C)cc1)N1Cc2ccccc2C1=O	.	i	.	i	.
COc1ccc(S(=O)(=O)NC(C(=O)OCC(=O)Nc2ccc(N3CCOCC3)cc2)C(C)C)cc1 (centres undefined)	9.8%	i	17.1	i	-3.1%
Cc1cccc(-n2c(C)cc(/C=C3\NC(=O)NC3=O)c2C)c1	16.4µM*	i	.	?	?
Cn1c(N)c(C(=O)CSc2nnc(C3CC3)n2N)c(=O)n(C)c1=O	0.8%	i	-14.1	i	-2.7%
Cc1c(-c2ccccc2)nc2c(Cl)cccc2c1C(=O)OCC(=O)c1ccc(F)cc1	.	i	.	i	.
O=C(/C=C/c1cccnc1)c1cccc(O)c1	?	?	-2.8	?	?
COc1ccc(-c2noc(N3CCC(C(=O)Nc4ccc(C)c(F)c4)CC3)n2)cc1OC	.	i	.	i	.
N#Cc1ccc(-c2ccc(Cl)cc2)nc1SCC(=O)c1cccc(Cl)c1	-1.7%[9.22 µM]	?	2.6	?	-22.3%
CCCc1cc2c(c(NC(C)=O)n1)c(=O)oc1ccccc12	-1.6%	i	10.4	13µM*	-3.9%
Cc1cc(SCC(=O)NCC(c2cccs2)N2CCOCC2)c(C)cc1Br (centres undefined)	?	?	-26.2	?	0.1%
CS(=O)(=O)c1ccccc1-c1nnc(NC(=O)Cc2ccccc2)o1	-0.7%	i	-50.2*	i	4.6%
COC(=O)c1ccc(Nc2nc(N3CCOCC3)nc(N3CCOCC3)n2)cc1	5.5%	i	.	i	?
CCC(C)NC(=O)c1ccc2nc(-c3ccc(OC)c(OC)c3)c(-c3ccc(OC)c(OC)c3)nc2c1 (centres undefined)	14.6µM*	i	-25.6	i	?
CCOC(=O)c1c(-c2cccs2)csc1NC(=O)CN1CC(C)OC(C)C1 (centres undefined)	20.6µM*	i	0.0	i	?
Cc1cccc2cc(CN(CC3CCCO3)C(=O)NC3CCCCC3)c(=O)[nH]c12 (centres undefined)	-0.3%	i	-16.7	i	-13.1%
